Drawing on ChEMBL document CHEMBL4513216, “Probing the Open Global Health Chemical Diversity Library for Multistage-Active Starting Points for Next-Generation Antimalarials” (ACS Infect Dis, 2020), this text covers INHIBITION for 56 compounds.

The whole screen tested about 69,000 compounds, of which about 8,600 (12%) showed an effect of 50% or more. This is one part of a sample in which strong results are shown more often than they occur.

In this assay the test system is Plasmodium berghei. The assay can be described thus: Screen against P. berghei liver stage (PbLuc), transformed with Luciferase, at 10uM. Format: functional, HepG2. Conditions: tested at 10 uM.
`Cc1cccc(OC2CCN(C(=O)NCCn3ccnc3)CC2)c1C`: the INHIBITION was determined as -4.13%.
As for `O=C(O)[C@H]1OCC(=O)N(Cc2cccc(Cl)c2)[C@@H]1c1ccccc1`, the INHIBITION was found to be 22%.
The same measure for `Cc1cnn(CC2CCCN2C(=O)CCc2c(C)noc2Cl)c1` (stereo unspecified): 0%; for `Cc1nc2c(c(N3CCCC(OCc4ccccn4)C3)n1)CCNCC2` (stereo unspecified): 73%.
Consider `Cc1ocnc1CNC(=O)Nc1ccc(N2CCOC(C)C2)cc1` (stereo unspecified), for which the INHIBITION worked out at 25.8%.
The figure for `Cc1ccc(N2CCCC3(CCCC(=O)N3)C2)nn1` (stereo unspecified) is 3.88%; for `CC(=O)Nc1nc(C2CCN(CC(N)=O)CC2)cs1` it is 63.7%.
With `CC(=O)NCCNC(=O)CN1CCCC1c1c(C)nn(C)c1C` (stereo unspecified), the INHIBITION is 60.2%.
With `C[C@H]1CN(C(=O)c2ccc[nH]2)C[C@@]12CCN(c1ccsc1)C2=O`, the INHIBITION amounted to 18.3%.
`Cc1noc(C(C)N2CCN(Cc3nc(C)c(C)o3)CC2)n1` (stereo unspecified): the INHIBITION worked out at -2.143%.
The same measure for `CC(C)=CCN1C(=O)[C@@H]2CC[C@H]1CN(c1ncccc1F)C2`: 12.7%; for `Cc1cccc(CSc2ncc(Cl)c(C(=O)O)n2)c1`: 12.1%; for `COCCn1cnc2c(F)cc(Br)cc2c1=O`: 47.4%.
The figure for `CNC(=O)c1cccnc1N1CCC(OCc2ccccc2)CC1` is 6.11%; for `CN(Cc1ncc[nH]1)CC(c1cccs1)N1CCOCC1` (stereo unspecified) it is 12.8%.
Take `COc1cc(CN(Cc2ccccn2)CC(C)C)cc2c1OCO2`: the INHIBITION is given as 36.2%.
The figure for `O=C1CC2(CCN(Cc3ccccn3)C2)CN1c1cncnc1` (stereo unspecified) is -3.41%; for `NS(=O)(=O)c1cnn(CC(=O)Nc2c(Cl)cccc2Cl)c1` it is 42.3%; for `CC(C)c1noc(CCC(=O)Nc2cc(F)ccc2F)n1` it is 34%.
For the compound `Nc1nccc(C2CCN(CC3CC3)C2)n1` (stereo unspecified), the INHIBITION amounted to 20.2%.
Turning to `Cc1nccn1C1CCCN(C(=O)C2=NN(C)C(=O)CC2)C1` (stereo unspecified), the INHIBITION is given as 51.6%.
The figure for `Fc1ccc(CN2CCCC3(COCCN(Cc4c[nH]nn4)C3)C2)cc1` (stereo unspecified) is 61.5%; for `CCN(CC)C(CNC(=O)c1cccnc1-n1cncn1)c1ccsc1` (stereo unspecified) it is 21.1%.
With `CNCc1ccc(OCc2ccc3c(c2)OCCO3)cc1`, the INHIBITION is -0.621%.
The figure for `COCCOCC1(CNCc2ccc(OC)cc2)C[C@@H](O)[C@@H](O)C1` (stereo partly specified) is -1.12%.
The figure for `CC(C)NC(=O)C1CCC2(CCN(Cc3cnn(C)c3)CC2)C1` (stereo unspecified) is -13.7%; for `CC(C)(C)c1nc(NS(=O)(=O)c2ccc(F)cc2)no1` it is 51.6%.
Take `Cn1cnnc1C1CCCN(C(=O)COCc2ccccc2)C1` (stereo unspecified): the INHIBITION was found to be 45.7%.
The figure for `O=C(N[C@H]1COC[C@@H]1N1CCCC1)c1csc(-c2cccs2)n1` is 34.2%; for `CCc1ccc(S(=O)(=O)N2CCCC(c3ncc[nH]3)C2)s1` (stereo unspecified) it is 81.2%.
The figure for `Cc1ccccc1-c1noc(CNc2ccc(F)cc2OCCO)n1` is 52.6%; for `Cc1nc(C)n(C2CCCN(C(=O)CCc3cscn3)C2)n1` (stereo unspecified) it is 37.9%.
Regarding `Cc1nc2c(c(NCCNC(=O)C(C)C)n1)Cc1ccccc1OC2`, the INHIBITION was -0.55%.
On to `Cc1ccc(C(N)=O)c(N2C[C@H]3OC(=O)N(C4CCCC4)[C@H]3C2)n1`, for which the INHIBITION is given as -14.1%.
The same measure for `CC(C)(C)C1CC(=O)Nc2c1cnn2Cc1ccco1` (stereo unspecified): -21.7%; for `COCCN1CCc2ncnc(-c3ccccc3)c2CC1`: 8.66%.
Regarding `CCN(CC(C)C#N)C(=O)CNc1ccc(F)c(C)c1` (stereo unspecified), the INHIBITION turned out to be -48.4%.
For the compound `O=C(O)C1CN(Cc2cccc(-c3ccccn3)c2)CCO1` (stereo unspecified), the INHIBITION is on record as -1.45%.
With `Cc1cc(C(F)(F)F)nc(CNC(=O)CCCN2CCCCC2)n1`, the INHIBITION was found to be 48%.
In the case of `Cc1c(F)cccc1S(=O)(=O)Nc1noc(C(C)C)n1`, the INHIBITION is recorded as 10.2%.
As for `Cc1cccc(N2CCOCC3(C2)CN(c2cnn(C)c2)C(=O)CO3)n1` (stereo unspecified), the INHIBITION came out at 44.4%.
For the compound `Fc1cnc(N2C[C@H]3CN(Cc4cccc(F)c4)C[C@H]3C2)nc1`, the INHIBITION is on record as 60%.
The same measure for `NC(=O)c1cccc(OCC(=O)N2CCCC(n3ccnc3)C2)c1` (stereo unspecified): 36.1%.
The figure for `Cc1nc(C2CCN(C(=O)c3cnc(N(C)C)nc3)CC2)c2sccn12` is -4.82%.
With `COCCN(C)Cc1nc(-c2cccc(F)c2F)oc1C`, the INHIBITION worked out at 51.9%.
In the case of `c1ccc(CN2CCc3ncnc(N4CCCC4)c3CC2)nc1`, the INHIBITION is reported as 46.7%.
Regarding `c1cncc(CN2CCOC(c3ncn4c(C5CC5)cccc34)C2)c1` (stereo unspecified), the INHIBITION is 14.2%.
`O=C(Nc1ccccc1Cl)N1CCN(CC2CC2)[C@@H]2CS(=O)(=O)C[C@@H]21`: the INHIBITION is reported as 52.2%.
In the case of `CN1C(=O)c2ccc(NC(=O)CSc3ccc4c(c3)CCC4)cc2C1=O`, the INHIBITION is on record as 11.5%.
Turning to `N[C@H]1CN(C(=O)c2ccc(Cl)cc2O)C[C@@H]1C1CC1`, the INHIBITION was found to be 61%.
In the case of `CCc1cccc(C)c1NC(=O)NCCCN(CC)S(C)(=O)=O`, the INHIBITION was -17.7%.
The figure for `C/N=C1\c2cc3cc(OC)ccc3n2CCN1Cc1ccccc1` is 83%.
Turning to `CCOCCCC(=O)NCCC(=O)N1CCN(c2ccccn2)CC1`, the INHIBITION is -39.5%.
Turning to `c1ccc2c(N3CCCCC3Cn3cccn3)ncnc2c1` (stereo unspecified), the INHIBITION is listed as 11.575%.
As to `O[C@@H]1CC(CNCc2cccc(Cl)c2)(COc2cccnc2)C[C@@H]1O` (stereo partly specified), the INHIBITION came out at 37.4%.
The figure for `CN1CCC/C1=N\S(=O)(=O)c1ccc(NC(=O)CCc2cccs2)cc1` is 27.4%.
